Experimental data taken from the supplement of paper PMC12632987.

T1: USP38, Q8NB14
T1 chain: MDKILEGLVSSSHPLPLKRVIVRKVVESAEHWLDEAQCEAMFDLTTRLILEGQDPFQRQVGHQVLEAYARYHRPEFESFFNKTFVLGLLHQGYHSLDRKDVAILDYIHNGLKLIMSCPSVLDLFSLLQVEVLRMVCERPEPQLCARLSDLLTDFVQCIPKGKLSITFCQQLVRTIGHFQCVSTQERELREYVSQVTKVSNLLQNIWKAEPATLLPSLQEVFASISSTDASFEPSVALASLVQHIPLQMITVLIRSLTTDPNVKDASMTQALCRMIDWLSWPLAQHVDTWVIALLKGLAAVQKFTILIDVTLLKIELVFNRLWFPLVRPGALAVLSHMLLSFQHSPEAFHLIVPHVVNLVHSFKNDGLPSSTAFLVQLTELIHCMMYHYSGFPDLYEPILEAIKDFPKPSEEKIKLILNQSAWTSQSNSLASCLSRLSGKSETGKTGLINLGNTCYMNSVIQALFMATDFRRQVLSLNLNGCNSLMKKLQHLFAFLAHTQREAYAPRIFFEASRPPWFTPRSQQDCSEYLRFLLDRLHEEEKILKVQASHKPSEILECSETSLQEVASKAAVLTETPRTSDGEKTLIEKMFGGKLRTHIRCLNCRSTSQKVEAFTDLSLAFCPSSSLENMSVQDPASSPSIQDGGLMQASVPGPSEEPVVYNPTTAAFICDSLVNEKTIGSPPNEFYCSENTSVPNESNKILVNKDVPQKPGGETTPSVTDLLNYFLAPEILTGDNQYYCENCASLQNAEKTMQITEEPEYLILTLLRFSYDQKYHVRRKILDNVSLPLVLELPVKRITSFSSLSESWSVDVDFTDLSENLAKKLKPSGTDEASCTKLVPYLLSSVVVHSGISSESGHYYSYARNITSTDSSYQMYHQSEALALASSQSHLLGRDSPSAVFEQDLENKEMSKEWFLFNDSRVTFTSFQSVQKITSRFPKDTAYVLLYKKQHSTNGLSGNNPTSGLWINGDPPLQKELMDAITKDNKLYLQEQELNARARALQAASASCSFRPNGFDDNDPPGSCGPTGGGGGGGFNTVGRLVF


Molecular target: T1, USP38, Q8NB14
Assay: median log2 fold change of GCK-ALFA target abundance (FLAG IP / Myc IP barcode read proportion) (log2 ratio); each designed protein is fused to an ALFA-tag nanobody in HEK293 cells to bring the named protein to FLAG-tagged glucokinase (GCK); Myc marks an untargeted standard; higher = target protein stabilised (more abundant)
Conditions: target protein: 3xFLAG-MCP-GCK-ALFA reporter; HEK293 landing pad (RPLP)
Summary of the method: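 HEK293 landing-pad cells received a recombined binder library fused to the ALFA nanobody and were induced with 2 μg mL^−1 doxycycline, then transfected with a plasmid encoding a FLAG-tagged target and a Myc-tagged standard. Lysates were collected after 48 h for anti-FLAG and anti-Myc immunoprecipitation, and the circular RNA barcodes were reverse transcribed, amplified and sequenced. Target abundance for each binder is the median log2 ratio of FLAG to Myc barcode read proportions. Barcodes had to reach a proportion of at least 10^−7 in both replicates, each binder needed at least 3 barcodes per replicate, a pseudocount of 10^−6 was applied, and the two replicates were pooled.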

| Binder | median log2 fold change |
| --- | --- |
| usp_38_diff_out_18_14_349 (protein) SEELREQTLSNLKSLKKEVEEVTERTERIVEKLRGDPEAARALLDTRIQALEGVIKYAEEVLKEAEEEGWEEVAKAAKELIEAAKEAKKRAEELRKELEE | -0.113 |
| usp_38_diff_out_18_28_373 (protein) SEEEREELKKRLEELEKRLDELIDRYVELANRVYEEHPDDEEKLRLLDEAADALGEAAYHLREARRLLREGGPPEEVKKELEKAEEALKKAEELLKELEE | 0.0573 |
| usp_38_diff_out_18_28_378 (protein) AAAERAALEAELAALRAELDALIDEATEAATRALEAHPDDEEVWALVDELFDTLGAAAAALNEARRLLKEGGDLAEVKAALAAARDALARARELLAELKA | -0.0434 |
| usp_38_diff_out_18_14_347 (protein) EEELAEQLKSNFESLTKEVEENTKRTKKIIEKLKDDKESAISLLETRIQALDGVITYAKEEKKEAEEKGFEELKAAAEKLIDAATKAKEELEKLLKELKK | 0.152 |
| usp_38_diff_out_18_28_379 (protein) EEARREELERRLEELRRRLDELIDEATEAATEALTAHPDDEEVWELVDELFDTLGRAAAALERARRLLREGGPLEEVERALEEAERHLEEAEELLEELEE | -0.355 |
| usp_38_diff_out_18_28_365 (protein) SEEERRELERRLEELTRRLDELIDEATEAATEALTAHPDDEEVWELVDRLFDALGAAAAALNRARELLREGGPLEEVEEELEEAERHLREAERLLEELRE | 0.239 |
| usp_38_diff_out_18_28_360 (protein) MEERREELEKRLKELKAELDKLITEATAAITEALEAHPDDEEVWALVDKLWDALGKAAAAINEARELLREGGDLEEVEKLLKEAEKHLKKAKELLAELKA | 0.282 |
| usp_38_diff_out_18_28_375 (protein) SAATRAALEAELAALEARLDALIDEYVALANRVYEEHPDDAEALALLDAAADALGAAAAALAEARRLLRAGGDPAEVRARLAEARAALAEAEALLAQLKA | -0.238 |
| usp_38_diff_out_18_28_366 (protein) SMEEREKLEKELEELKKELDALIDEATALATEALTAHPDDEEVWALVDELFDSLGKAAAHLNRARELLREGGPLEEVEKELKEAKEHLEKAKELLAKLKA | -0.062 |
| usp_38_diff_out_18_14_352 (protein) EEELREQLLSNLRSLTEEVRRNTERLKRIVEKLRDDPESALALLETRRQALEGVIRYAREVLREARERGWEELAEAAEELIRAAEEALEEAKRLEEELKK | -0.239 |
| usp_38_diff_out_18_14_351 (protein) EEELREQLLSNLKSLTKEVKENTERTKKIVEKLKDDPESASSLLDTRIQALEGVIKYAEEVLREAKEKGWEELAEAAKELIKEAKKAKEELKKLKEALKA | -0.345 |
| usp_38_diff_out_18_14_350 (protein) SEELEKQKLSNLKSLKEEVKKNTERLKKIVEKLKDDPESALSLLDTRIQALEGVIKYAEEVLKEAEEKGWEELAKAAKELIKEAEKAKKEAKELKKKLLE | -0.185 |
| usp_38_diff_out_18_28_364 (protein) SAAERAALEAELKALTAELDALIDEATEVATEKLTEHPDDEEVWELVDKLFDALGAAAAALNKARELLREGGPLEEVKKQLAKAKEALAEAKKLLEELKK | 0.391 |
| usp_38_diff_out_18_28_361 (protein) MEEERRELEEELRRLEEELERLITEATEAITRALTAHPDDEEVWKLVDELWDALGKAAAAINEARELLREGGPLEEVKAKLDEARKYLKEAKKLLEELKK | 0.017 |
| usp_38_diff_out_18_159_359 (protein) DEELLAELDKEILRDYSTSLAEEAKEKAKKAKDPEVKKLWAEVAKTAKYAAENLDNPEALAQAAKELTALTEELKKKGALNDREELQLQGLITLLNRVAA | 0.289 |
| usp_38_diff_out_18_28_374 (protein) SEEEREELERRLRELEERLDELIDEYVELAERVYLEHPDDAEKLALLDAAADALGAAAYHLREARRLLREGGDPEEVERELEKAEEALEEAERLLEELKA | -0.302 |

| Binder | median log2 fold change |
| --- | --- |
| usp_38_diff_out_18_14_356 (protein) SEEEREATRLFIEARLAAAELVNADADKIIAYEKKHKNRSADTIEMMRGGLAAMAAELEEDLKLAKELGDEELAARLAAAQAELKARAAEFDALLAEKKA | -0.0299 |
| usp_38_diff_out_18_14_354 (protein) SEELREQTLSNLETLTADVEANTARLRRVVAALKDDPASARALLETRAQAMEGVIEYAERLEREAEEEGDEELLEAARRLRATAEAALAEIQALLAELDA | -0.0379 |
| usp_38_diff_out_18_28_369 (protein) SAAERAALEAELAALTARLDALIDEATAEATRRLTEHPDDEEVWELVDELFDALGAAAAALREARELLREGGPLAEVQAALDRARAALARAEALLAELKA | 0.292 |
| usp_38_diff_out_18_14_357 (protein) SEAELEAQREYLEAFLEAAEIVNEEAERIIEREREKRILSADRLALMLGGLRALAEEAEEKLREARELGFEELAERLEEALERLEENAERFEALLAERRA | -0.477 |
| usp_38_diff_out_18_28_362 (protein) AAAERARLEARLRALGARLDALITDATAAVTAALTAHPDDAAVWALVDALWDALGKAAAAVNEARELLRAGGPAEEVERALEAAEAALAEAQALLAQLRA | -0.0207 |
| usp_38_diff_out_18_159_358 (protein) DAELLHQLNLELLKAHLKSWAENAEKKAKKTKTEVAKKVAELAKKALELFEKDPNSKEALKEILELAKEALELIKSDPSFNDRDKTSAAGLVVLAQEVLA | 0.093 |
| usp_38_diff_out_18_14_353 (protein) SEELREQLLSNLKTLKEEVRENRERTKRIVARLRDDPESARSLLESRIQAFKGVIKFAEELEKEAKEEGDEELLAAAKELKKEAEEALKELEALLAELDA | -0.0535 |
| usp_38_diff_out_18_28_376 (protein) SAAERARLEAELAALRAELDALIDEATATATEALEAHPDSEEVWALIDALFDALGAAAAALEEARRLLRAGGPLAEVQALLDRAREHLRRARELLAELKA | -0.0614 |
| usp_38_diff_out_18_14_348 (protein) SEELYEQELSNLKSLTEEVKKNTERLKKIVEKLKDDPESALSLLETREQALKGVIKYAEEVAKEAKKEGREELLKAAEELIKAAKEALAEAKKLREELLA | -0.156 |
| usp_38_diff_out_18_28_372 (protein) SAAERAALEARLAALEAELNALIDEFVELAERVYEERADDEEALALLDRAWDALGAAAAALNRARELLREGGPAAEVQAQLDAAEAALAEAKALLAELKA | -0.142 |
| usp_38_diff_out_18_28_377 (protein) MEEERERLERELEELRERLDELIDEATEASLKKLEEEPDSEEVWELIDRLFDALGAAAAALREARELLKAGGPLEEVQRLLEEARRHLEEAERLLEELKE | -0.388 |
| usp_38_diff_out_18_28_371 (protein) SAAERAALEARLAALEAELDALIDELVELAKEVYEEHADDEEKLALLDAAWDALGRAAGLLRRARELLREGGDPAEVAALLDAAEAALAEAKALLAELKK | -0.371 |
| usp_38_diff_out_18_28_368 (protein) SEEERRELERRLEELTKRLDELIDEATAESTRALTAHPDDEAVWALVDALFDALGAAAAALNRARELLREGGPLEEVQKELDRAEAALKEAEALLAELKA | 0.199 |
| usp_38_diff_out_18_28_367 (protein) SAAARAAAEARLAALTAELDELIDEATAEATAALTAHPDDAAVWALVDALFDALGAAAAALNRARELLREGGPLEEVEAALAQAEAELARARELLAQLRA | 0.0424 |
| usp_38_diff_out_18_28_370 (protein) SEEERERLEERLAALKAELDALIDRATAAATAALEAHPDDAEVWALIDALFDALGAAAAALNEARRLLREGGDLEEVERLLEQAEAHLAQARALLAQLEA | 0.0316 |
| usp_38_diff_out_18_28_363 (protein) EEERRRRLEAELEALRARLDALITEATAAITEALTAHPDDEEVWRLVDELLDALGRAAAALEEARRLLREGGPLEEVERLLREAERELERAERLLEELKA | -0.0876 |
